Experimental findings from PubChem BioAssay (Tox21) are described below.

Results filed as inconclusive are left out. The source made the active and inactive calls. Unless noted, calls come from the whole dose curve; as a rule, active = well fitted curve in the direction sought with a large enough effect in the repeat runs; inconclusive = weak or mixed curves; inactive = no such curve, though single readings can be large; an effect the other way counts as inactive or inconclusive.

Assay [1] in a line: qHTS assay to identify small molecule agonists of the RXR signaling pathway - cell viability counter screen (AID 1159529).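 Note: HEK 293T cells carrying an RXR-alpha UAS beta-lactamase reporter; series mostly up to about 77 µM; nearly all actives have a fitted effect of over 50% in size.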 The gist of the method: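 Counter screen: CellTiter-Glo luminescence. Cells: RXR-alpha-UAS-bla HEK 293T. Medium: 2% charcoal-stripped FBS. Treatment: 16 h, 37 C. Reagent incubation: 30 min, RT.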
A general note: Quantitative high-throughput screening tests each substance at several concentrations.

Assay [2] can be described thus: qHTS assay to identify small molecule antagonists of the retinoid acid receptor (RAR) signaling pathway - cell viability counter screen (AID 1159551). Note: nearly all actives have a fitted effect of over 35% in size. The gist of the method: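 Cytotoxicity counter screen in C3RL4 cells: 6 h compound exposure with 1 uM retinol (final), viability from cellular ATP by luminescence.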
A short description of assay [3]: qHTS assay to identify small molecule antagonists of the retinoic acid receptor (RAR) signaling pathway (AID 1159552; note: nearly all actives have a fitted effect of over 50% in size; note: potency is the fitted concentration of half-maximal effect). A digest of the protocol:
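Antagonism of retinol-induced RARE reporter activity was measured in C3RL4 cells. Exposure to compounds and 1 uM final retinol lasted 6 hr at 37 C, with luminescence as endpoint.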

The nature of assay [4]: qHTS assay to identify small molecule agonists of the retinoic acid receptor (RAR) signaling pathway (AID 1159553). A digest of the protocol:
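Agonist activity was scored in C3RL4 cells bearing a retinoic acid response element luciferase construct. Cells were treated with compounds for 6 hr at 37 C, and luciferase signal was measured as luminescence.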

Assay [5] is described as follows: qHTS assay to identify small molecule antagonists of the estrogen related receptor (ERR) signaling pathway from Tox21 library - cell viability counter screen (AID 1224834). Note: nearly all actives have a fitted effect of over 30% in size. The gist of the method:
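Cytotoxicity of test substances is gauged in the same ERR cells used for the antagonist screen, after 17.5 h of compound treatment at 37 C, by CellTiter-Fluor fluorescence measured after 30 min.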

Assay [6] deals with Luciferin 4-monooxygenase (Photinus pyralis) (UniProt P08659). Nature of the assay: qHTS assay to identify small molecule inhibitors of firefly luciferase (AID 1224835). Note: series mostly up to about 120 µM; nearly all actives have a fitted effect of over 25% in size. A digest of the protocol:
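Quantitative HTS format; KM concentrations of both substrates. Purified P. pyralis FLuc activity quantified from luminescence images.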

The nature of assay [7]: qHTS assay to identify small molecule agonists of the constitutive androstane receptor (CAR) signaling pathway - cell viability counter screen (AID 1224836). Note: series mostly up to about 92 µM; nearly all actives have a fitted effect of over 45% in size. A digest of the protocol: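 Double-stable HepG2 hepatoma cells (hCAR plus CYP2B6-2.2kb) are treated for 23 h at 37 C with test compounds in 15-point concentration series. PK11195 at 0.75 uM final is co-added. Cell viability is quantified by CellTiter-Fluor.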

Assay [8] can be described thus: qHTS assay to identify small molecule antagonists of the constitutive androstane receptor (CAR) signaling pathway - cell viability counter screen (AID 1224837). Note: series mostly up to about 92 µM; nearly all actives have a fitted effect of over 45% in size. The gist of the method: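 Multiplexed cytotoxicity read-out for the CAR antagonist screen: double-stable HepG2-CYP2B6-hCAR cells co-treated with 50 nM CITCO (final) and compound over 15 concentrations, incubated 23 hr, then assessed by CellTiter-Fluor fluorescence.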

Assay [9] addresses Nuclear receptor subfamily 1 group I member 3 (Homo sapiens) (UniProt Q14994). In words: qHTS assay to identify small molecule antagonists of the constitutive androstane receptor (CAR) signaling pathway (AID 1224838). Note: nearly all actives have a fitted effect of over 40% in size. A digest of the protocol:
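Compounds were titrated across 15 concentrations onto HepG2 cells double-stably expressing hCAR and a CYP2B6-2.2kb reporter, together with 50 nM CITCO (final). After 24 h at 37 C, luciferase activity was measured by luminescence.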

The nature of assay [10]: qHTS assay to identify small molecule antagonists of the estrogen related receptor signaling pathway with the pleiotropic PPARgamma coactivator (PGC) from Tox21 10K library - cell viability counter screen (AID 1224840; active = well fitted cell-killing curve with a large enough effect in the repeat runs, not every such curve was filed as active; note: nearly all actives have a fitted effect of over 40% in size). The gist of the method:
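Step one, plate 2,000 PGC/ERR cells per well; step two, incubate 6 h at 37 C/5% CO2; step three, pin-transfer compounds; step four, incubate 17.5 h; step five, add CellTiter-Fluor and read fluorescence after 30 min.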

Assay [11] is described as follows: qHTS assay to identify small molecule agonists of the estrogen related receptor signaling pathway with the pleiotropic PPARgamma coactivator (PGC) from Tox21 10K library (AID 1224842). Note: nearly all actives have a fitted effect of over 15% in size. A digest of the protocol:
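PGC/ERR reporter cells (NTP line) were seeded 2,000 per well, rested 6 h at 37 C/5% CO2, then pin-dosed with compounds in DMSO for 18 h at 37 C; luciferase read by One-Glo luminescence after 30 min at room temperature.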

For assay [12], the target named is Thyrotropin receptor (Homo sapiens) (UniProt P16473). Nature of the assay: qHTS assay to identify small molecule agonists of the thyroid stimulating hormone receptor (TSHR) signaling pathway (AID 1224843; calls by dose curve; note: nearly all actives have a fitted effect of over 45% in size). The gist of the method:
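Cell line HEK293 with TSHR; density 800/well. Exposure 30 min RT. Readout HTRF cAMP (cAMP-d2/anti-cAMP-cryptate), 1 h RT before reading.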

A short description of assay [13]: qHTS assay to identify small molecule antagonists of the estrogen related receptor (ERR) signaling pathway - cell viability counter screen (AID 1224818). Note: series mostly up to about 46 µM. A digest of the protocol: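 Cells carrying the ERR pathway reporter were seeded and incubated for 6 hours before compound addition. After a 17.5-hour exposure at 37 C, live-cell protease activity was measured by CellTiter-Fluor fluorescence following 30 minutes of incubation.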

A short description of assay [14]: qHTS assay to identify small molecule antagonists of the estrogen related receptor signaling pathway with the pleiotropic PPARgamma coactivator (PGC) cell viability counter screen (AID 1224822;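 note: series mostly up to about 46 µM; viability read after 17.5 h compound exposure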). A digest of the protocol:
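Seed PGC/ERR cells (2,000/well); incubate 6 h at 37 C/5% CO2; pin-transfer compounds in DMSO; incubate 17.5 h at 37 C; add CellTiter-Fluor; after 30 min read fluorescence.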

The target of assay [15] is Nuclear receptor subfamily 1 group I member 3 (Homo sapiens) (UniProt Q14994). In words: qHTS assay to identify small molecule agonists of the constitutive androstane receptor (CAR) signaling pathway (AID 1224839). Note: nearly all actives have a fitted effect of over 15% in size. Note: potency is the fitted concentration of half-maximal effect. The gist of the method:
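Readout: firefly luciferase luminescence via ONE-Glo. System: HepG2 double-stable for hCAR and CYP2B6-2.2kb. Conditions: 15-point compound titration, PK11195 at 0.75 uM final, 24 h incubation.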

Sequence of Luciferin 4-monooxygenase (Photinus pyralis) (P08659 whole entry, looked up): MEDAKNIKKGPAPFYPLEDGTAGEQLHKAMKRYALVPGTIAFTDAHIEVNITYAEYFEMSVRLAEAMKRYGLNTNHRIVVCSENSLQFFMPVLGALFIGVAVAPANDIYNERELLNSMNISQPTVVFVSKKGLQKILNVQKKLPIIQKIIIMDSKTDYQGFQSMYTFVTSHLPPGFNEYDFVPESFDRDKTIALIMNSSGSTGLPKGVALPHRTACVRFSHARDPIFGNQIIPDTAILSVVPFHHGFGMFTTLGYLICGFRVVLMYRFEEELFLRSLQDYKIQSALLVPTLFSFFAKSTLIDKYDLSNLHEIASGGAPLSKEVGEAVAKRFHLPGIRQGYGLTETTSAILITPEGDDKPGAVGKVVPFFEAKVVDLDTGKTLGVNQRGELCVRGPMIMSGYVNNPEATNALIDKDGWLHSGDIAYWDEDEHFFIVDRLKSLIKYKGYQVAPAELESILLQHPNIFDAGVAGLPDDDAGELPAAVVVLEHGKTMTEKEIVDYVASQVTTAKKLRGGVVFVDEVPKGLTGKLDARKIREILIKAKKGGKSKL
Sequence of Thyrotropin receptor (Homo sapiens) (P16473 whole entry, looked up): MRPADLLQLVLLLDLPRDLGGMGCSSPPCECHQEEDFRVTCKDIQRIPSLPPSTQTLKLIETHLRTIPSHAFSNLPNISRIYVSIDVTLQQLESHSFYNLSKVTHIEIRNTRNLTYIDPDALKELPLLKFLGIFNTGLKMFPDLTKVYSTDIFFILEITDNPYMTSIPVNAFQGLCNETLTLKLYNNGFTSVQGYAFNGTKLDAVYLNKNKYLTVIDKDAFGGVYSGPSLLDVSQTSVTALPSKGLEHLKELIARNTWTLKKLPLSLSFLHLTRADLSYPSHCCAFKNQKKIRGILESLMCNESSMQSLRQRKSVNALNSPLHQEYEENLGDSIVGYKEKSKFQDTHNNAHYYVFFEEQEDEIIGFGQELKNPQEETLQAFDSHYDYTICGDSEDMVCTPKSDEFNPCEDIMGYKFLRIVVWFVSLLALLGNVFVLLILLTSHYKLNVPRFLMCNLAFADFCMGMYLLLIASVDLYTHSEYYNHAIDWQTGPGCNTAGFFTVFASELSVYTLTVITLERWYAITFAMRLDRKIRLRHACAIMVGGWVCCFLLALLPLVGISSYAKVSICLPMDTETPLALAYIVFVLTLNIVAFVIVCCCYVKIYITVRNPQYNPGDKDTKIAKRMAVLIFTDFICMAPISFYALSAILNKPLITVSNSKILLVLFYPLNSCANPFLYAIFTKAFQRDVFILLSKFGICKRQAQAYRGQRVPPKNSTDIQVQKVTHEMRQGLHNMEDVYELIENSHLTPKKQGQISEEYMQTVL
Sequence of Nuclear receptor subfamily 1 group I member 3 (Homo sapiens) (Q14994 whole entry, looked up): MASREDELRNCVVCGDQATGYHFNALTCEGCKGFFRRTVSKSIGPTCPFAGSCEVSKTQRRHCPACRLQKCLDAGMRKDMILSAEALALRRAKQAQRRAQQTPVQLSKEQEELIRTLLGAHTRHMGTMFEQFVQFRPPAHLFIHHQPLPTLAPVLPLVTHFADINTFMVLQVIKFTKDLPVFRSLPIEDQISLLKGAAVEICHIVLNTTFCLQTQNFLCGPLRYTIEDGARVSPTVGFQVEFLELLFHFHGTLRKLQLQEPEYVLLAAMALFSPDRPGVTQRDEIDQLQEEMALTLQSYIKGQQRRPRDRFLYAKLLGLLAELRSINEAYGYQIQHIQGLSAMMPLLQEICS

As to `COc1nc(C)nc(NC(=O)NS(=O)(=O)c2ccccc2Cl)n1`, the Potency entry in assay [1], in [2], in [3], in assay [4], in assay [5] and in [6] was “inactive” each time. For the same compound, the Potency result in assay [7], in assay [8], in assay [9], in assay [10], in assay [11] and in assay [12] was “inactive” each time.
Regarding `Nc1c(Cl)c(Cl)c(Cl)c(Cl)c1Cl`, the Potency entry in assay [1], in [2], in assay [3], in assay [4], in assay [13] and in assay [14] was “inactive” throughout. The Potency result in [5], in assay [6], in assay [7], in [8], in [9] and in [10] was “inactive” in each case.
Consider `O=C(Cl)c1ccccc1F`, for which the Potency result in [1], in assay [2], in assay [3], in assay [4], in assay [5] and in [6] was “inactive” throughout. Also, the Potency entry in assay [7], in assay [8], in assay [9], in assay [15], in [10] and in assay [12] was “inactive” in each case.
Consider `Cc1ccn2nc(S(=O)(=O)Nc3c(F)cccc3F)nc2n1`, for which the Potency entry in assay [1], in [2], in assay [3], in assay [4], in assay [5] and in assay [6] was “inactive” in each case. The Potency entry in assay [7], in assay [8], in [9], in assay [15], in [10] and in [11] was “inactive” in each case. Moreover, the Potency result in assay [12] was “inactive”.
On to `O=P(Cl)(Cl)Cl`, for which the Potency entry in [1], in assay [2], in assay [3], in assay [4], in assay [5] and in assay [6] was “inactive” in each case. The Potency entry in assay [7], in assay [8], in assay [9], in assay [15], in assay [10] and in assay [12] was “inactive” throughout.
Take `O=c1[nH]c2cc(Cl)ccc2n1C1CCNCC1`: the Potency result in assay [1], in assay [2], in [3], in [4], in [5] and in assay [6] was “inactive” throughout. Moreover, the Potency entry in [7], in assay [8], in assay [9], in assay [15], in [10] and in [12] was “inactive” throughout.
`CCOP(=O)(Sc1ccccc1)Sc1ccccc1`: the Potency result in assay [1], in assay [2], in assay [4], in assay [5], in assay [6] and in assay [7] was “inactive” each time. The Potency result in [8], in assay [9] and in assay [10] was “inactive” throughout. In addition, the Potency in assay [3] was 48.6 µM (active); in assay [15] it was 21.7 µM (active).
Consider `O=S(=O)(O)F`, for which the Potency entry in [1], in [2], in assay [3], in assay [4], in assay [5] and in assay [6] was “inactive” each time. Besides, the Potency entry in assay [7], in assay [8], in [9], in assay [15], in assay [10] and in [12] was “inactive” throughout.
For the compound `NC(=O)C(Cl)Cl`, the Potency result in assay [1], in assay [2], in [3], in [4], in assay [5] and in assay [6] was “inactive” in each case. Moreover, the Potency result in assay [7], in [8] and in assay [10] was “inactive” throughout.
For the compound `COC(=O)c1ccccc1S(=O)(=O)NC(=O)Nc1nc(C)nc(OC)n1`, the Potency entry in assay [1], in assay [2], in assay [3], in assay [4], in [5] and in assay [6] was “inactive” throughout. In addition, the Potency result in [7], in assay [8], in [10] and in assay [12] was “inactive” in each case.
